High-throughput results from PubChem BioAssay.
Only some compounds are listed: those with a hit (about 21% of all), similar ones and a draw of the others.
Sm TGR block – blocks Schistosoma mansoni thioredoxin glutathione reductase; Potency, µM (series often up to 114 µM), inactives show top-dose activity change, negative = inhibition, actives largely listed as inhibitors; purified TGR, DTNB reduction, TNB absorbance 405 nm; 360,000 compounds, 3% hits; Q962Y6; note: potency is the fitted concentration of half-maximal effect; % is set by controls: 0 for no effect and ±100 for the full control effect; nearly all actives have a fitted effect of over 60% in size
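First, TGR (20 nM dispensed) and NADPH were mixed with compound. Second, a 15 min room-temperature incubation followed. Third, further NADPH and then DTNB were added to start the reaction. Finally, TNB absorbance was monitored kinetically.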
NS1 inh – influenza NS1 inhibition | Potency, µM (titrated, usually from 46.1 µM), for the others: at the highest dose activity, positive = more growth | 270,000 compounds, 0.4% hits | AID 2326; calls by dose curve; note: potency is the fitted concentration of half-maximal effect; actives are rising curves; nearly all actives have a fitted effect of over 50% in size
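A cell-based growth assay was used: compounds that relieve NS1-induced slow growth of budding yeast raise OD600. Assay medium was yeast nitrogen base with ammonium sulphate and -URA supplement, pH 6.0, with 2% galactose.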
CHX counter – counter-screen for Shiga toxin inhibitors: cycloheximide protein synthesis inhibition; cell reporter, cycloheximide protein synthesis inhibition counterscreen; max response, %; 300,000 compounds, 12% hits; in the data active = max response mostly above about 13%, no sharp cut-off; inactive = mostly below about 14%; note: read at 38.3 µM for the half of the compounds with a filed dose; 0% is about no effect
Shiga toxin inh – Shiga toxin inhibition | Vero cells, Shiga toxin protein synthesis inhibition reporter | inhibition, % at 38.7 µM | 290,000 compounds, 9.2% hits | AID 2315; in the data active = inhibition mostly above about 28%, no sharp cut-off; inactive = mostly below about 43%; note: 0% is about no effect
Pf growth 48h – inhibits P. falciparum growth in the first generation, 48 h | P. falciparum luciferase growth in erythrocytes, 48 h | 310,000 compounds, 5.9% hits | Potency, µM (highest dose often 28.7 µM), without a hit: at the top dose activity change, negative = inhibition, usual class: inhibitors; note: potency is the fitted concentration of half-maximal effect; % is set by controls: 0 for no effect and ±100 for the full control effect
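Luminescence readout; reporter = integrated firefly luciferase in P. falciparum. RBC culture at 2% hematocrit, 0.1% parasitemia final, 37 C/5% CO2; decreased signal taken as growth inhibition.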
Pf growth 96h – inhibits malaria parasite growth, 96 h; 320,000 compounds, 6.9% hits; AID 504834; Potency, µM (doses to about 28.7 µM), for the others: at the highest dose activity change, negative = inhibition, most hits filed as inhibitors; P. falciparum luciferase reporter growth, 96 h; note: potency is the fitted concentration of half-maximal effect; % is set by controls: 0 for no effect and ±100 for the full control effect
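Compounds incubated with erythrocytes infected by luciferase-expressing P. falciparum (2% hematocrit, 0.05% parasitemia final) for 96 hours, 37 C in 5% CO2. Growth inhibition scored as decreased luciferase luminescence.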
* hit, by the source's call; ? = inconclusive; / = not tested or not shown; [ ] = dose if it differs, or a comment. Unless noted, calls come from the whole dose curve; as a rule, active = well fitted curve in the direction sought with a large enough effect; inconclusive = small, poorly fitted or top-dose-only effect, or another doubt; inactive = no such curve, though single readings can be large; an effect the other way counts as inactive or inconclusive.

SMILES | Sm TGR block | NS1 inh | CHX counter | Shiga toxin inh | Pf growth 48h | Pf growth 96h
COc1cccc(C(=O)O/N=C/c2ccc(Sc3ccc(C)cc3)nc2)c1 | 1.2% | -2.8% | -1.9 | -12.1 | / | -0.2%
NS(=O)(=O)c1ccc(NC(=O)CSc2cn[nH]n2)cc1 | 7.4% | 5.8% | -2.3 | -15.2 | 17.3% | -12.0%
C=CC1CN2CCC1CC2[C@@H](OC(=O)c1ccc(OC)cc1)c1ccnc2ccccc12 (some centres not stated) | 0.4% | -6.0% | -7.0 | -23.9 | 2.94µM* | 12.0%
CCc1c(C)nc2c(-c3ccccc3OC)c(C)[nH]n2c1=O | 0.0% | 24.3% | -0.8 | -11.6 | -23.5% | -19.6%
COC(=O)N/N=C(\C)c1ccco1 | 5.7% | / | 1.7 | 2.2 | 5.7% | -10.3%
C=CCc1ccc(OCc2ccc(C(=O)OC)o2)c(OC)c1 | -2.8% | -10.3% | 62.6* | 86.9* | / | 53.7%
Cc1ccc2[nH]c3nc(SCCN4CCOCC4)nnc3c2c1 | -8.1% | -1.8% | 28.0* | 86.1* | 3.0% | 78.7%
CCOC(=O)N/N=C(\C)c1ccc(Br)cc1 | 1.7% | -3.6% | 30.6* | 64.9 | / | 11.7µM*
COc1cc(CN2CCCC(C(=O)c3ccc(C(C)(C)C)cc3)C2)cc(OC)c1O (configuration not stated) | ? | 23.3% | 17.8* | 23.6 | 6.57µM* | 36.3%
CC1CN(C(=O)COC(=O)c2ccc(Cl)nc2)CC(C)O1 (configuration not stated) | 3.5% | / | 2.1 | -2.0 | 2.8% | 8.3%
O=C(O)CCn1c(-c2ccccn2)nc2ccccc21 | -23.0% | 13.6% | 10.8* | 39.5 | 9.9% | ?
Cc1ccc(SCC(=O)NCc2ccccc2C)cc1 | 7.3% | -15.7% | 16.1 | 13.9 | 0.0% | 10.0%
CN1CCN(c2nc(-c3ccc(Cl)c(Cl)c3)nc3ccccc23)CC1 | -5.8% | 7.6% | 7.2 | -5.3 | -25.4% | ?
Cn1c(C(C#N)C2=C(Cl)C(=O)N(c3ccccc3)C2=O)nc2ccccc21 (configuration not stated) | 44.7µM* | -44.3% | 8.1 | 5.9 | ? | -1.8%
COc1ccc(NC(=O)NN2CCN(C)CC2)cc1OC | 0.0% | 4.2% | 26.7* | 20.8* | 32.4% | 28.9%
CC(=O)c1ccc(OCC(=O)NC2CCCCCC2)cc1 | 7.7% | / | / | / | -10.5% | 2.5%
CCOC(=O)c1sc(NC(=O)CNCc2ccccn2)c(C(=O)OCC)c1C | -16.2% | 1.7% | 6.2 | -15.2 | 1.04µM* | 0.415µM*
Nc1c2c3c(sc2nc(=O)n1N)CCCC3 | -4.2% | 7.4% | -3.3 | -5.8 | 7.6% | 6.57µM*
COc1ccccc1Nc1cc(C(=O)NC2CCC(C)CC2)c2ccccc2n1 (configuration not stated) | 15.0% | / | / | / | / | /
O=C(NC(=S)Nc1cccc(CO)c1)c1ccc(-c2ccccc2)cc1 | -20.9% | 22.0% | 25.0* | 64.0* | 64.3% | 90.5%
CC(C)c1ccc(NC2CCCN(C(=O)c3ccc(N4CCOCC4)cc3)C2)cc1 (configuration not stated) | -3.9% | -11.5% | 6.4 | -6.1 | -11.7% | ?
CCN(CC)CCCN1C(=O)C(=O)/C(=C(/O)c2ccc3c(c2)OCCO3)C1c1ccco1 (configuration not stated) | ? | -1.8% | 46.5* | 45.3 | 76.8% | 8.7%[5.75 µM]
O=C(Cc1ccc(S(=O)(=O)N2CCOCC2)s1)Nc1ccccc1N1CCOCC1 | ? | / | -0.8 | -26.0 | -29.0% | ?
C/C(=N\Nc1ccc(C(=O)O)cc1)c1ccc(-n2ccnc2)cc1 | ? | / | 73.6* | 88.1* | 246.7% | 166.5%
Cc1ccsc1CN1CCc2nc(Nc3ccccc3)ncc2C1 | -2.6% | / | / | / | / | /
SMILES | Sm TGR block | NS1 inh | CHX counter | Shiga toxin inh | Pf growth 48h | Pf growth 96h
Cc1cccc(N2CCN(C(=O)c3nn(C)c4c3CSc3ccccc3-4)CC2C)c1 (configuration not stated) | 0.4% | / | / | / | / | /
c1ccc(N2CCN(c3nc(-c4ccccn4)nc4ccccc34)CC2)cc1 | 5.9% | -66.3% | 0.7 | -18.2 | 1.85µM* | 2.94µM*
C/C(=N\NC(=S)NC(C)C)c1ccco1 | 3.98µM* | / | 10.1 | 13.9 | ? | ?
O=C(/C=C/c1ccccc1)c1ccccc1 | ? | -34.6% | 45.1* | 124.8* | 13.6% | ?
CS(=O)(=O)Nc1cccc(-c2cc(F)c(S(=O)(=O)N3CCN(S(=O)(=O)c4ccc5c(c4)OCCO5)CC3)cc2F)c1 | / | / | -1.7 | -0.9 | / | /
O=C(O)/C=C/C(=O)Nc1ccc(N2CCOCC2)nc1N1CCOCC1 | 2.24µM* | 5.1% | -1.0 | -10.4 | -6.1% | -3.5%
Cc1cc(C)cc(OCC(=O)Nc2c(C)ccc3nsnc23)c1 | 5.5% | / | / | / | / | /
CCOc1ccc(OCc2cccc(C(=O)N3CCCC3)c2)cc1 | 14.2% | -52.8% | 87.4* | 138.7* | 141.5% | /
CCN(Cc1ccccc1)C(c1cccs1)c1nnnn1C1CCCCC1 (configuration not stated) | 7.7% | -39.2% | -0.7 | -3.3 | 9.28µM* | 0.3%
Cc1cccc(NC(=S)N/N=C(\c2ccccc2)C(C)C)c1 | 7.1% | -6.2% | 25.9* | 54.8* | ? | 38.0%
Cc1c(Cl)cccc1NC(=S)N(CCCN1CCOCC1)Cc1cccs1 | 1.9% | -7.0% | -4.6 | 3.1 | ? | -6.3%
Cc1cc(OC(C)C(=O)Nc2ccncc2)ccc1Cl (configuration not stated) | -19.6% | -45.1% | -0.9 | -12.3 | ? | 9.28µM*
O=C(COc1ccc(S(=O)(=O)Nc2ccccc2)cc1)NCc1ccccn1 | -29.1% | 5.2% | 5.7 | -4.5 | 3.2% | ?
Cn1c(=O)c(=O)n(C)c2cc(N3CCOCC3)c(NS(=O)(=O)c3ccc(F)c(Cl)c3)cc21 | -16.2% | 4.4% | -1.5 | -0.9 | -9.7% | 32.1%
O=C(Nc1nnc(C2CCCO2)s1)c1ccc(Br)cc1 (configuration not stated) | -7.7% | -5.6% | 19.8* | 26.0 | / | 127.5%
Fc1ccc(C2=CC(c3ccco3)n3ncnc3N2)cc1 (configuration not stated) | ? | -3.3% | -1.7 | -5.9 | 14.7% | 358.0%
O=C(O)CCn1cnc2c(=S)nc[nH]c21 | / | -0.3% | / | / | / | /
O=C(OCC(=O)N1N=C(c2ccc(Cl)cc2)CC1c1ccco1)c1ccco1 (configuration not stated) | -10.5% | -18.5% | 9.3 | 24.9 | 57.8% | 15.8%
CC1=C(C(=O)Nc2cc(C)ccc2C)C(c2cccs2)NC(=S)N1 (configuration not stated) | 1.9% | 12.6% | -0.9 | -5.0 | -0.9% | 28.6%
CC(=O)NC(Cc1ccccc1)C(=O)OCC(=O)c1ccc(F)cc1 (configuration not stated) | -1.8% | -19.7% | -3.0 | 20.8 | -3.6% | ?
Cc1ccc(CN(C(=O)c2ccccc2F)c2ccccn2)o1 | 44.7µM* | / | / | / | / | /
Cc1cc(NC(=O)CSc2nc3ccsc3c(=O)n2CCCC(=O)NCCc2ccccc2)no1 | 9.8% | / | 10.1 | 2.1 | ? | -46.8%
Cc1ccc(-n2c(SCC(=O)NCc3ccco3)nnc2-c2cccnc2)cc1 | 44.7µM* | -1.4% | 6.0 | -5.1 | -19.4% | 0.4%
